Screens as filed in PubChem.
Autophagy HCS: autophagy modulation, high-content screen. actives 0.98% (n = 190,000). calls only at 10 µM (by protocol). MEF GFP-LC3 puncta imaging; test concentration mostly 10 µM;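 active = percentage of spot-positive cells more than 3 SD above its plate mean, without a fluorescence outlier flag or 80% toxicity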;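 also: spot-positive cell cutoff set from DMSO-treated cells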
Lmaj promast: Leishmania major promastigote growth inhibition | Leishmania major promastigotes, resazurin fluorescence viability | AID 1063 | actives 9% (n = 200,000) | inhibition, % at 10 µM; in the data active = inhibition above about 50%;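 also: promastigotes grown with compound for 44 hours at 28 °C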
Ins promoter up: MIN6 insulin promoter up-regulation; AID 1625; z-score at 5 µM; actives 0.3% (n = 190,000); MIN6 insulin promoter-GFP reporter, high-content imaging; stronger effect = higher value;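 active = z-score above 3 at 5 µM with at least 500 cells counted in the well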
Insulin prom inh: TRM-6 insulin promoter activity inhibition | TRM-6 cells (human fetal islet line), insulin promoter-eGFP reporter, imaging; reporter expression induced with tamoxifen | inhibition, % at 2 µM | actives 0.9% (n = 130,000) | AID 1273;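 active = inhibition above the mean plus 3 SD, with well images judged a real hit on visual review, cut at about 60% in these data, passing the limit was not always enough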
WT yeast gro inh: growth inhibition of WT yeast, mitochondrial fusion screen | inhibition, % at 10 µM | actives 2.1% (n = 190,000) | mitochondrial fusion phenotypic screen, WT strain; in the data active = inhibition above about 58%; tested in S. cerevisiae
An asterisk follows results filed as active; i = inactive; ? = inconclusive; . = no result shown; + = active, no number. Rows were chosen to be rich in hits. Some 11% of all compounds tested hit in one or more screens of this group.

SMILES	Autophagy HCS	Lmaj promast	Ins promoter up	Insulin prom inh	WT yeast gro inh
CCOC(=O)c1ccc(N=c2sc(C(=O)OC)cc(=O)n2Cc2ccc3c(c2)OCO3)cc1	i	100*	0.45	.	2
CNC(=O)CSCc1c(F)cccc1Cl	i	-8	.	?	7
COc1ccc2nc(SCC(=O)Nc3ccc(S(=O)(=O)N4CCCC4)cc3)c(C#N)cc2c1	i	90*	3.5*	-91	-4
Cc1cc(N2CCN(C)CC2)nc2ccc(NC(=S)N3CCCCC3)cc12	i	33	1.5	.	28
O=C(Cn1nnc(-c2ccccc2NC(=O)c2ccco2)n1)NC1CCCCC1	i	-1	.	18	-4
O=C(NCCc1c[nH]c2ccccc12)C1CCC(Cn2c(=S)[nH]c3ccccc3c2=O)CC1 (stereo not drawn)	i	100*	-0.59	-40	-9
O=C(C[n+]1cnn(CC(=O)c2ccc(Cl)cc2Cl)c1)c1ccc([N+](=O)[O-])cc1	i	83*	0.5	.	-27
CC(C)Oc1ccccc1C1CC(=O)Nc2cc3c(cc21)OCCO3 (stereo not drawn)	i	18	-4.2	-87	18
O=C(COC(=O)CCC(=O)c1cccs1)NC1CC1	i	-9	-0.17	.	-1
COc1ccc(Br)c(C(=O)Nc2ccc(F)cc2)c1	.	.	-0.25	.	.
O=C(CN1CCN(Cc2ccc(Cl)cc2)C1=O)NCCCN1CCOCC1	i	-3	-0.78	.	-2
O=C(c1cccc([N+](=O)[O-])c1)N1CCN(c2n[nH]c(=O)[nH]c2=O)CC1	.	.	-0.43	.	.
COc1ccc(C2c3ccc4ccccc4c3Oc3ncn(Cc4ccco4)c(=N)c32)cc1OC (stereo not drawn)	i	58*	-1	.	45
Cc1ccc2ncccc2c1[N+](=O)[O-]	i	32	0.07	33	9
CC(C)[C@H](NS(=O)(=O)c1ccc2c(c1)OCCO2)C(=O)OCC(=O)Nc1ccccc1Cl	i	66*	0.65	24	-12
COc1cc(/C=C/C(=O)OCC(=O)NC(=O)NC23CC4CC(CC(C4)C2)C3)ccc1OCC#N	i	93*	-0.17	-11	21
Cc1ccc2nc(C)cc(Nc3ccc([N+](=O)[O-])cc3)c2c1	+	101*	-1.4	.	18
COc1cccc(/C=C/C(=C2/C(=O)N(c3ccccc3)N=C2C)c2ccccc2)c1OC	i	95*	-0.3	.	-5
Cc1ccc(NS(=O)(=O)c2cc(NC(=O)c3ccc4c(c3)NC(=O)CS4)ccc2Cl)c(C)c1	i	87*	-2.5	44	15
Cc1cc(C)c2[nH]c(=O)c(C(c3nnnn3Cc3ccc4c(c3)OCO4)N3CCC(C)CC3)cc2c1 (stereo not drawn)	i	76*	.	-47	-3
Cc1ccccc1-c1nnc(-c2cccs2)o1	i	0	-0.23	58	10
CC(=NC(C)C)C1=C(O)C(C)OC1=O (stereo not drawn)	i	75*	0.47	17	-1
CO/N=C(\c1nonc1N)N1CCN(c2ccc([N+](=O)[O-])cc2Cl)CC1	i	-2	-0.68	6	6
CCOc1ccc(C(=O)NC(=S)NC2CCCC2)cc1[N+](=O)[O-]	i	58*	-0.07	-59	14
Cc1cc2n(n1)C(c1ccccc1)CC(c1ccc(Br)cc1)=N2 (stereo not drawn)	i	-2	-0.3	-27	55
SMILES	Autophagy HCS	Lmaj promast	Ins promoter up	Insulin prom inh	WT yeast gro inh
O=c1cc(CN2CCN(c3ccccc3)CC2)nc2scc(-c3ccccc3)n12	i	5	0.07	-73	8
O=C(CN(Cc1ccccc1)S(=O)(=O)c1ccc2c(c1)OCCO2)N/N=C/c1cccc(Br)c1	i	80*	0.23	5	-9
COc1ccccc1OCC(=O)Nc1cc(S(=O)(=O)N2CCCCC2)ccc1N1CCCCC1	i	98*	-0.14	-27	-30
Cn1c(=O)c2c(nc(Sc3ncnn3CC(=O)N3CCOCC3)n2C)n(C)c1=O	.	.	-0.51	.	.
CC(=O)N1C(C)(C)CC(=NOC(=O)c2ccc(C)cc2)CC1(C)C	i	14	.	.	13
Cc1ccc(Cl)cc1N1CCN(C(=S)NCCc2ccccc2)CC1	i	0	-0.72	6	66*
C=CCn1c(SCCN2CCCC2)nc2c([nH]c3ccccc32)c1=O	i	31	-2.6	8	-5
C[C@H](N)C(=O)OCc1ccc([N+](=O)[O-])cc1	.	.	0.19	.	.
Nc1c(C(=O)Nc2nccs2)sc2nc(-c3cccs3)cc(C(F)(F)F)c12	+	0	.	-182	-31
CCOC(=O)c1cnc(SC)nc1Sc1ccccc1Cl	i	-4	1.2	29	67*
O=C(NC12CC3CC(CC(C3)C1)C2)c1ccc(-c2ccc(Cl)cc2)o1	i	92*	-0.26	19	57
Cn1c(C(=O)N2CCN(c3ccc(Cl)cc3)CC2)cc2c(=O)n(C)c3ccccc3c21	.	.	.	.	15
CCOC(=O)COc1ccccc1C1Nc2ccccc2C(=O)N1c1cccc(Cl)c1 (stereo not drawn)	i	31	.	48	3
Cc1ccc(-n2cc(-c3ccccc3)c3c(N4CCOCC4)ncnc32)cc1	+	14	-1.4	8	71*
CCN(CC)S(=O)(=O)c1cc(NS(=O)(=O)c2ccccc2)ccc1C	i	52*	0.92	-15	-19
O=C(Nc1ncccn1)c1cc([N+](=O)[O-])cc([N+](=O)[O-])c1	i	99*	0.12	-26	-11
COc1cc(OC)c(N2CC34C=CC(O3)C(C(=O)O)C4C2=O)cc1Cl (stereo not drawn)	i	-7	0.74	.	-2
O=C1c2ccccc2-c2onc3ccc(NCc4ccco4)c1c23	i	-2	1.7	-335	66*
O=[N+]([O-])c1ccc(CNC2CCCc3ccccc32)cc1 (stereo not drawn)	i	83*	-0.75	45	9
O=C(Cn1cc(C(F)(F)F)ccc1=O)N/N=C/c1cccc(Cl)c1Cl	i	75*	1.6	22	1
N/C(Cc1ccc(Cl)cc1)=N\OC(=O)C1CCCCC1	i	73*	0.03	31	-8
CC1=NN(C(=S)Nc2ccccc2)C(C)(C)C1	i	-6	0.13	.	9
N=c1c2c(n(Cc3ccc(F)cc3)c3c1CCC3)CCCC2	i	99*	-0.91	13	55
CCC(=O)Nc1nc(-c2ccccc2)nc(SC)c1C(C)=O	i	3	-0.42	-64	-9
Cc1ccc(Sc2ccc(CN3CCCC3)cc2[N+](=O)[O-])cc1	i	82*	0.11	.	46
SMILES	Autophagy HCS	Lmaj promast	Ins promoter up	Insulin prom inh	WT yeast gro inh
O=[N+]([O-])c1cccnc1N1CCC(c2cc(-c3ccc(Cl)cc3Cl)n[nH]2)CC1	i	12	.	-9	65*
CC[C@H](C)[C@H](NC(=O)c1ccc(Cl)cc1)C(=O)OCC(=O)c1ccc2c(c1)NC(=O)CO2	i	100*	-0.27	-23	-6
Cc1c(C(=O)NCc2cccnc2)oc2c1C(=O)CC(C)(C)C2	i	6	0	79*	-9
CC1C(=NO)C(C)C(c2ccccc2)NC1c1ccccc1 (stereo not drawn)	i	2	0.64	.	-3
COC(=O)c1ccc(N=c2sc(C(=O)OC)cc(=O)n2C)cc1	i	7	0.28	.	4
CC(=O)Nc1cc(C(=O)N2CCCC2)ccc1Sc1ccc(C)cc1	i	21	0.06	-20	-6
